{"source": "PubChem BioAssay (NCI)", "note": "Compounds without any hit were thinned out: in the full panel of roughly 83,000, 20% have a hit.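 Single-dose data. Exposure time 48 hours. Values below 10 considered active.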 A number with no mark means an inactive call. Calls of active or inactive are those of the source.", "data": [{"system": "SK-MEL-2 melanoma", "assay": "NCI-60 one-dose screen, 48 h (100 = growth as untreated, 0 = no growth, -100 = all killed)", "conditions": "10 µM unless noted", "values": [{"smiles": "CCCCCCCC/C=C\\CCCCCCCCOc1ccccc1CCOP(=O)(O)OCC[N+](C)(C)C", "growth": "84.6%"}, {"smiles": "CCN1C(=S)N(CC)C2Nn3c(s/c(=C4\\C(=O)N(C)c5ccccc54)c3=O)=NC21", "note": "(centres undefined)", "growth": "70.4%"}, {"smiles": "O=C(CNC(=O)c1cccc2ccccc12)Nc1ccccc1Oc1ccccc1", "growth": "34.8%"}, {"smiles": "CN(C)C/C=C/C(=O)Nc1cc2c(Nc3ccc(F)c(Cl)c3F)ncnc2cc1OCCOC(F)F", "growth": "44.1%"}, {"smiles": "CC(C)C(C(=O)CCN(C)C)c1ccc(Cl)cc1", "note": "(centres undefined)", "growth": "98.4%"}, {"smiles": "CCN1C(=O)/C(=c2\\sc3n(c2=O)C2C(NN=3)N(CC)C(=S)N2CC)c2ccccc21", "note": "(centres undefined)", "growth": "102%"}, {"smiles": "ClC1=C(Cl)C(Cl)=C(Cl)C1=Cc1ccc(Cl)cc1Cl", "growth": "-2.84% (active)"}, {"smiles": "CC(C)CCC[C@@H](C)[C@H]1CC[C@H]2[C@@H]3CC[C@H]4C/C(=N/O)CC[C@]4(C)[C@H]3CC[C@]12C", "growth": "101%"}, {"smiles": "COc1ccc(/C=c2\\sc3n(c2=O)C2C(NN=3)N(C)C(=O)N2C)cc1", "note": "(centres undefined)", "growth": "39.6%"}, {"smiles": "COc1ccc(OC)c(/C=C2\\Oc3cc(OCCN4CCCC4)ccc3C2=O)c1", "growth": "106%"}, {"smiles": "CCCCCC/C=C\\CCCCCCCCOc1ccc(CCOP(=O)(O)OCC[N+](C)(C)C)cc1", "growth": "91%"}, {"smiles": "CCN1C(=O)N(CC)C2C1NN=c1s/c(=C3\\C(=O)N(C4CCCC4)c4ccccc43)c(=O)n12", "note": "(centres undefined)", "growth": "41.3%"}, {"smiles": "CN(C)c1nc(N)c(N=O)c(N)n1", "growth": "104%"}, {"smiles": "C/C(=N\\NC(=O)CC#N)c1cc2cc(Cl)ccc2o1", "growth": "96.4%"}, {"smiles": "COc1cc(C2CC(c3c(C)[n+]([O-])c4ccccc4[n+]3[O-])=NN2)cc(OC)c1OC", "note": "(centres undefined)", "growth": "96.4%"}, {"smiles": "COc1ccc(NC(=S)/N=c2\\oc3c(OC)cccc3cc2-c2cc3ccccc3[nH]2)cc1", "growth": "90.2%"}, {"smiles": "COc1cc(/C=C/C(=O)c2ccccc2O)ccc1OCCCOc1cc2c(cc1OC)C(=O)N1CCC[C@H]1C=N2", "growth": "-61.1% (active)"}, {"smiles": "O=C1CCC/C=C\\C[C@H]2C=CC(=O)/C2=C/C[C@H](C/C=C\\CC(F)(F)F)O1", "growth": "-20.9% (active)"}, {"smiles": "CC(C)(C)c1cc(-c2nc3ccc(N4CCN(CCO)CC4)cc3[nH]2)cc(C(C)(C)C)c1O", "growth": "81.8%"}, {"smiles": "C=C1C(=O)O[C@H]2[C@H]1CC/C(Cn1cc(-c3ccsc3)nn1)=C\\CC[C@@]1(C)O[C@@H]21", "growth": "-21.5% (active)"}, {"smiles": "C#CCN1C(=O)/C(=c2\\sc3n(c2=O)C2C(NN=3)N(CC)C(=O)N2CC)c2ccccc21", "note": "(centres undefined)", "growth": "45.1%"}, {"smiles": "COc1cccc2cc(-c3cc4ccccc4[nH]3)/c(=N/C(=S)Nc3ccccc3)oc12", "growth": "91.5%"}, {"smiles": "Cc1ccc(S(=O)(=O)OCC(=O)Nc2ccc(C(=O)O)c(O)c2)cc1", "growth": "39.5%"}, {"smiles": "CCCCCCCCCN1C(=O)/C(=c2\\sc3n(c2=O)C2C(NN=3)N(CC)C(=O)N2CC)c2ccccc21", "note": "(centres undefined)", "growth": "76.2%"}, {"smiles": "Cc1oc2nc[nH]c(=O)c2c1C(=O)/C=C/c1ccc(Cl)cc1Cl", "growth": "91.3%"}, {"smiles": "C#CCN1C(=O)/C(=c2\\sc3n(c2=O)NC2C(N=3)N(CC)C(=O)N2CC)c2ccccc21", "note": "(centres undefined)", "growth": "91.3%"}, {"smiles": "CCN(Cc1ccc(CN(CC)C(=O)C(Cl)(Cl)Cl)cc1)C(=O)C(Cl)(Cl)Cl", "growth": "89%"}, {"smiles": "COc1cc(C(=O)N2CCN(C(=O)c3ccco3)CC2)c(N)cc1OCc1ccccc1", "growth": "77.6%"}, {"smiles": "CCN1C(=O)N(CC)C2Nn3c(s/c(=C\\c4cccc(F)c4)c3=O)=NC21", "note": "(centres undefined)", "growth": "85.3%"}, {"smiles": "COc1ccc(NC(=O)/N=c2\\oc3c(OC)cccc3cc2-c2cc3ccccc3[nH]2)cc1", "growth": "75.9%"}, {"smiles": "O=c1[nH]c(CN2CCN(c3ccccc3F)CC2)nc2sc3c(c12)CCC3", "growth": "87.6%"}, {"smiles": "O=C(CSc1nc(-c2ccc(Cl)cc2)cn1-c1ccc(Cl)cc1)c1ccc(Br)cc1", "growth": "87%"}, {"smiles": "CCCCNc1nnc(-c2cc(-c3cc4ccccc4o3)nn2-c2ccccc2)o1", "growth": "90.6%"}, {"smiles": "COc1cc2oc(-c3cccc(NC(=O)Nc4ccc5c(c4)OCO5)c3)cc(=O)c2c(OC)c1OC", "growth": "71.7%"}, {"smiles": "CCN1C(=O)N(CC)C2Nn3c(s/c(=C4\\C(=O)N(C5CCCC5)c5ccccc54)c3=O)=NC21", "note": "(centres undefined)", "growth": "75.9%"}, {"smiles": "NC(N)=NC(N)=Nc1ccccc1-c1ccccc1", "growth": "109%"}, {"smiles": "C=CC(=O)N[C@H](/C=C/C(=O)OCC)Cc1ccc(-c2cc(Cl)cc(Cl)c2)cc1", "growth": "90.4%"}, {"smiles": "CCN1C(=O)N(CC)C2C1NN=c1s/c(=C\\c3ccccn3)c(=O)n12", "note": "(centres undefined)", "growth": "39.9%"}, {"smiles": "C/C1=C\\CCC2(C)OC2CC2CCC(C)(O)C(CC1)C2(C)C", "note": "(centres undefined)", "growth": "106%"}]}]}
